# Test results from PubChem BioAssay (NCI).
# Compounds without any hit were thinned out: in the full panel of roughly 83,000, 20% have a hit.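 Assay: single dose, 48 h. Readout: percent growth (0 = no net growth; negative = cell death). Active: <10.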 Calls of active or inactive are those of the source.
# Tested on: MDA-MB-468 breast
# Test: NCI-60 one-dose screen, 48 h (100 = growth as untreated, 0 = no growth, -100 = all killed)
# Conditions: 10 µM unless noted
row,Structure (SMILES),growth
1,CSc1nc2nc3c(nc2c(=O)n1C)C(=O)c1ccccc1C3=O,-58.4% (active)
2,COC(=O)c1ccc(NC(N)=NCCC(C)(C)c2ccc(C(F)(F)F)cc2)nc1,-14.2% (active)
3,COc1cc(NC(=O)CSc2nc3ccccc3c(=O)n2CCc2ccccc2)cc(OC)c1OC,29.9% (inactive)
4,CCOC(=O)c1[nH]c(C)c(C(=O)O)c1C,108% (inactive)
5,C=C(C)[C@@H]1CC[C@]2(C(=O)n3ccnc3)CC[C@]3(C)[C@H](CC[C@@H]4[C@@]5(C)CCCNC(C)(C)[C@@H]5CC[C@]43C)[C@@H]12,-11.1% (active)
6,COc1cccc(NC(=O)Nc2ccc(Nc3ncnc4sc5c(c34)CCN(C(=O)CCl)C5)cc2)c1,117% (inactive)
7,CS(=O)(=O)c1nccc(-c2c(-c3ccc(OCCc4ccccc4)cc3)nc3sccn23)n1,-81.5% (active)
8,CCc1ccc(C(c2ccc(CC)cc2)C(Cl)(Cl)CCl)cc1,95.8% (inactive)
9,COc1ccc(/C=c2\sc3n(c2=O)C(c2cc(OC)c(OC)c(OC)c2)C=C(c2ccc(OC)c(OC)c2)N=3)cc1OC (stereo not given),105% (inactive)
10,CC1=CC(C)=Nc2ccc(Cl)cc2N1,109% (inactive)
11,CC[N+](C)(C)N,95.9% (inactive)
12,COc1c(C2CC(=O)Nc3c2cnn3Cc2ccco2)cc2c(c1OC)OCO2 (stereo not given),16.2% (inactive)
13,COc1cccc(COc2ccc(/C=C3/C(=O)Nc4cc(Cl)ccc43)cc2)c1,85.1% (inactive)
14,O=C(CSc1nccc(Nc2cccc3ccccc23)n1)c1ccc(Cl)cc1,98.5% (inactive)
15,COc1cc(C2CC(=O)c3c(C)nn(-c4nc5ccccc5[nH]4)c3C2)cc(OC)c1OC (stereo not given),82% (inactive)
16,COc1cccc(/C=C2\Oc3cc(OCCCN4CCCC4)ccc3C2=O)c1OC,93.2% (inactive)
17,N=C(N)c1ccc(-c2ccc(-c3ccco3)o2)cc1F,-57.4% (active)
18,O=C1/C(=C/c2ccccc2)CN(C(=O)c2cccnc2)C/C1=C\c1ccccc1,-49.2% (active)
19,COc1ccc(/C(C)=C(\c2ccc(Cl)cc2)c2ccc(OCCN3CCCC3)cc2)cc1,57.8% (inactive)
20,CC1OC(n2c3ccccc3c3c4c(c5c6ccccc6[nH]c5c32)C(=O)N(CCN2CCOCC2)C4=O)CC(O)C1O (stereo not given),-10.8% (active)

row,Structure (SMILES),growth
1,OC(c1ccccc1)c1ccccn1 (stereo not given),103% (inactive)
2,C=C1C(=O)O[C@H]2[C@H]1CC/C(CNC(=O)C(C)c1ccc(CC(C)C)cc1)=C\CC[C@@]1(C)O[C@@H]21 (stereo not given in full),-23.5% (active)
3,COc1ccc(-n2cnc3c(sc4ncc(Cl)cc43)c2=O)cc1,93.1% (inactive)
4,O=C1/C(=C/C2=Cc3ccccc3OC2)SC(=S)N1c1ccc(F)cc1,112% (inactive)
5,COc1ccc(C(c2cc(OC)c(OC)c(OC)c2)N2CCCCC2)cc1 (stereo not given),9.32% (active)
6,N#Cc1c2ncccc2c2nnc3cc(Cl)c(Cl)cc3n12,21.7% (inactive)
7,NCCCNc1nc2ccccc2c2c(=O)c3cccc(Cl)c3sc12,-80.2% (active)
8,CCCCCCCCCCCC[N+](C)(C)Cc1ccccc1,-26.4% (active)
9,CCNCc1ccncc1,96.9% (inactive)
10,CN1CCN(Cc2ccc(/C=N/Nc3ccnc4cc(Cl)ccc34)cc2)CC1,77.1% (inactive)
11,CCCc1cc(CCC)n2nc(N)nc2n1,95.8% (inactive)
12,COc1ccc(Nc2ncccc2NC(=O)c2cn(Cc3cccc(Oc4ccccc4)c3)nn2)cc1,89.8% (inactive)
13,Cc1ccc2c(c1)O/C(=C\c1ccc([N+](=O)[O-])o1)C2=O,23.3% (inactive)
14,Nc1cccc(-c2nc3sccn3c2-c2ccnc(NCCNS(=O)(=O)c3ccc(C(F)(F)F)cc3)n2)c1,51.4% (inactive)
15,CCN1C(=O)N(c2ccccc2)C2NC(=S)N(/N=C/C=C/c3ccccc3OC)C21 (stereo not given),2.35% (active)
16,C#C[C@]1(O)CC[C@H]2[C@@H]3CC=C4c5sc(Nc6cc(F)ccc6F)nc5CC[C@]4(C)[C@H]3CC[C@@]21C,-45.6% (active)
17,O=[N+]([O-])c1cccc(SSc2cccc([N+](=O)[O-])c2)c1,109% (inactive)
18,CCOC(=O)c1ccc(N2C(=O)C(Cl)(c3ccccc3)C2c2ccco2)cc1 (stereo not given),65.9% (inactive)
19,CN(C)c1ccc2nc3ccc(=N)cc-3sc2c1,38.6% (inactive)
20,O=C(O)CCCCCNC(=O)OCc1ccccc1,116% (inactive)
